Source: PubChem BioAssay (National Center for Advancing Translational Sciences (NCATS))
Shown are actives, neighbours in structure and some others; about 12% of the full set was active somewhere.
NS1 function inh: influenza NS1 inhibition. 270,000 tested, 0.4% active. AID 2326. Potency, µM (top dose mostly 46.1 µM); also: actives are rising curves; nearly all actives have a fitted effect of over 50% in size
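A cell-based growth assay was used: compounds that relieve NS1-induced slow growth of budding yeast raise OD600. Assay medium was yeast nitrogen base with ammonium sulphate and -URA supplement, pH 6.0, with 2% galactose.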
SARS PLP yeast: SARS-CoV PLP inhibition in yeast. S. cerevisiae expressing SARS-CoV PLpro, growth rescue. Potency, µM (highest dose often 32.9 µM), hits mostly activators. 330,000 tested, 0.19% active. AID 485353; also: nearly all actives have a fitted effect of over 55% in size
CHX counter: counter-screen for Shiga toxin inhibitors: cycloheximide protein synthesis inhibition; AID 2314; max response, %; 300,000 tested, 12% active; cell reporter, cycloheximide protein synthesis inhibition counterscreen; in the data active = max response mostly above about 13%, no sharp cut-off; inactive = mostly below about 14%; also: read at 38.3 µM for the half of the compounds with a filed dose
Shiga inhibitor: blocks Shiga toxin action in Vero cells. AID 2315. Vero cells, Shiga toxin protein synthesis inhibition reporter. 290,000 tested, 9.2% active. inhibition, % at 38.7 µM; in the data active = inhibition mostly above about 28%, no sharp cut-off; inactive = mostly below about 43%
Each line names hits and unclear results; the compound was inactive in the other large screens. Unless noted, calls follow the shape of the full dose curve.

O=C(N/N=C/c1ccc2c(c1)OCO2)/C(=C/c1ccc2c(c1)OCO2)NC(=O)c1ccccc1	none
Cc1cc(C(=O)NCCC2=CCCCC2)c(C)o1	CHX counter 39, Shiga inhibitor 117
Cc1cc(=O)oc2cc(OC(=O)c3ccco3)ccc12	none
CN(C)c1ccc(CN(C(=O)C2COc3ccccc3O2)C2CCS(=O)(=O)C2)cc1 (stereo unspecified)	none
Cc1cc(N2C(=O)C3C4CCC(C4)C3C2=O)no1 (stereo unspecified)	none
CCCOc1cccc(-c2cc(-c3n[nH]c(=S)n3CC)c3ccccc3n2)c1	none
Cc1cc(NC2CCCCC2)nc(-c2ccccc2O)n1	CHX counter 14.7
CCCCC(=O)Nc1ccc(NC(=S)NC(=O)CC(C)C)cc1OC	none
N#Cc1c(NC(=O)CSc2nnc(-c3ccco3)n2-c2ccccc2)sc2c1CCC2	none
CC1CCCC(NC(=O)CSc2ncnc3ccccc23)C1C (stereo unspecified)	none (no result: NS1 function inh, CHX counter, Shiga inhibitor)
CN(C)/C=C1\N=C(c2ccccc2)OC1=O	CHX counter 15 (no result: NS1 function inh)
C#CCNC(=O)C1CCN(c2cc(C)nc(-c3ccccc3)n2)CC1	none
O=[N+]([O-])c1ccc(Cl)c(CNc2ncnc3c2ncn3[C@@H]2CCCCO2)c1	none (no result: SARS PLP yeast, CHX counter, Shiga inhibitor)
CN(C)c1ccc(/C=N/n2cnn(Cc3ccccc3Cl)c2=S)cc1	CHX counter 37.8, Shiga inhibitor 97.4 (no result: NS1 function inh)
CCOC(=O)c1c(S(=O)(=O)NCC(=O)Nc2ccc(OC)cc2)c(C)n(C)c1C	none
CSc1nnc(-c2sc3cc(Cl)ccc3c2Cl)n1C	none
CC(C)c1ccc(NC(=S)N2CCCC2)cc1	CHX counter 60.7, Shiga inhibitor 156.2
C/C(=N/NC(=O)c1ccc(Cn2cccn2)o1)c1cccc(NC(=O)c2ccncc2)c1	CHX counter 19
CCCCCCSc1ccc(-c2nc3cnccn3c2NCCCC)cc1	none (no result: NS1 function inh, CHX counter, Shiga inhibitor)
Cc1ccc(C(=O)Cc2cc3ccccc3oc2=O)c(C)c1	CHX counter 57, Shiga inhibitor 67
COC(=O)N1CCCc2cc(C)ccc21	none
COc1ccc(/C=C2\CCc3ccccc3C2=O)cc1Cn1nc(C)cc1C	CHX counter 21
Cc1cc([N+](=O)[O-])nn1CC(=O)N/N=C/c1ccccc1F	none
CCOC(=O)C1CCN(C(=O)c2cc3cc4ccc(C)cc4nc3o2)CC1	CHX counter 29.6, Shiga inhibitor 45.0
Cc1nc2cc(NC(=O)c3ccc(S(=O)(=O)N(C)c4ccccc4)cc3)ccc2o1	CHX counter 30, Shiga inhibitor 126
CCC(C)NC(=O)c1cn(-c2cccc(C)n2)cn1 (stereo unspecified)	CHX counter 19.9, Shiga inhibitor 53.4
COc1ccccc1-c1cc(C(=O)Nc2c(F)cc(F)cc2Br)no1	none
CC(Oc1ccccc1F)C(=O)Nc1ccc2ccccc2c1 (stereo unspecified)	SARS PLP yeast inconclusive, CHX counter 45.1, Shiga inhibitor 79.7
CCC1CCCCN1C(=O)CSc1nnc(-c2ccc(Cl)cc2)o1 (stereo unspecified)	none
CNC(=S)N1CCN(c2nc3ccccc3s2)CC1	CHX counter 46.3, Shiga inhibitor 69.5
COCCn1cnc2c1c(=O)n(CC(=O)OCC(=O)NCC(F)(F)F)c(=O)n2Cc1ccccc1	SARS PLP yeast inconclusive
CCc1c(C)sc(NC(=O)C2CC(c3c(F)cccc3Cl)=NO2)c1C#N (stereo unspecified)	none
CCc1ccc(NC(=O)c2cnn3ccccc23)cc1	CHX counter 43
O=[N+]([O-])c1ccc(C2NS(=O)(=O)N=C3CCCCCN32)cc1 (stereo unspecified)	none
O=C(COC(=O)c1ccccc1Nc1ccccc1)Nc1ccccc1	none
CCc1nc(-c2cc3ccc(C)cc3[nH]c2=O)no1	CHX counter 17.0
Cc1cc(Cl)ccc1OCCCC(=O)N1CCOCC1	CHX counter 37, Shiga inhibitor 71
CCCc1cc(-c2nc(-c3ccc(Br)cc3)cs2)ccn1	CHX counter 21.9
NC(=O)c1ccc(C(F)(F)F)n(Cc2ccc(Cl)cc2)c1=O	CHX counter 25
COc1ccc(/C(C)=N/NC(=O)CNC(=O)/C=C\c2ccccc2OC)c(OC)c1	CHX counter 14.0, Shiga inhibitor 31.4
CSc1ncccc1C(=O)OCc1ccccc1	CHX counter 31, Shiga inhibitor 87
COc1ccccc1NS(=O)(=O)c1cc(NC(=O)CNC(=O)c2ccc(C)s2)ccc1Cl	none
O=C(N/N=C\c1cn(-c2ccccc2)nc1-c1ccccc1)c1ccc(Br)o1	CHX counter 14, Shiga inhibitor 80
COCC(=O)N1CCC(Oc2ccc(C(=O)N(C)CCCC3CCCC3)cc2)CC1	CHX counter 22
COc1ccc(/C=N/NC(=O)CN2CCSCC2)cc1C	CHX counter 17.5
c1ccc(-c2csc(=Nc3cccnc3)n2CC2CCCO2)cc1 (stereo unspecified)	none
Cc1[nH]c2ccccc2c1C(=O)C(=O)Nc1ccc2c(c1)OCCO2	CHX counter 34, Shiga inhibitor 96
COC(=O)c1ccc(/C=C2\Oc3ccccc3NC2=O)cc1	CHX counter 14.9
COc1ccccc1NC(=O)c1ccccc1-c1nc(-c2ccccc2OC)no1	CHX counter 21
COc1ccc(N(CC(=O)NCCSCc2ccc(Cl)cc2)S(C)(=O)=O)cc1Cl	none
CC(C)(C)c1ccc(-c2noc(-c3ccc4c(c3)CCO4)n2)cc1	CHX counter 21, Shiga inhibitor 35
O=C(NCCc1c[nH]c2ccccc12)c1cc(Cl)c2c(c1)OCO2	CHX counter 48, Shiga inhibitor 96
N#C/C(=C\c1ccncc1)c1ccccn1	none
CC(CN(C)Cc1ccccc1)OC(=O)c1ccccc1F (stereo unspecified)	none
COc1cccc(-c2noc(CCCC(=O)Nc3ccc(C(N)=O)cc3)n2)c1	none (no result: NS1 function inh)
O=C(CC1C(=O)NCCN1Cc1ccccc1)NCCCOc1cccnc1 (stereo unspecified)	none
Nc1nc(CSC(=S)N2CCOCC2)nc(Nc2ccc(F)cc2)n1	none
O=C(NCc1ccco1)C(c1ccco1)N(CCc1ccccc1)C(=O)Cn1nnc2ccccc21 (stereo unspecified)	none
O=C1c2cccnc2C(=O)N1CNc1ccc(Cl)cc1	none (no result: NS1 function inh)
Cc1ccc(C(=O)c2coc3ccc(OCC(=O)O)cc23)cc1	CHX counter 22, Shiga inhibitor 35
CC(CCN(C)C)OC(=O)c1ccc(C(C)c2ccccc2)o1 (stereo unspecified)	CHX counter 18.4
Cc1ccc(C2CC2C(=O)NNC(=S)Nc2cccc(Cl)c2)cc1 (stereo unspecified)	SARS PLP yeast 14µM
Cc1ccc(C)c(NC(=O)c2ccccc2C(=O)c2ccccc2)c1	none (no result: NS1 function inh)
CC1CCC(NC(=O)CC2Oc3ccccc3NC2=O)CC1 (stereo unspecified)	none
COc1ccc(/C=N/n2c(C)nc3ccccc3c2=O)cc1OC	none
Cc1ccc(S(=O)(=O)N2CCN(Cc3ccccc3)CC2)cc1	none
CC(C)(C)C(=O)Nc1nnc(CCc2ccccc2)s1	CHX counter 50, Shiga inhibitor 81
O=C(Nc1ccc2c(c1)OCCO2)C1CC1c1ccccc1 (stereo unspecified)	CHX counter 65, Shiga inhibitor 94
CCOC(=O)c1ccc(NC(=S)NC(=O)COc2ccccc2)cc1	CHX counter 54.7
NC(=O)c1ccccc1NS(=O)(=O)Cc1ccccc1	none
CCOc1ccc(CCNC(=O)Cc2ccc(S(=O)(=O)N3CCOCC3)s2)cc1OCC	none (no result: NS1 function inh, CHX counter, Shiga inhibitor)
CC1=C(C(=O)Nc2ccccn2)C(c2ccccc2Cl)NC(=S)N1 (stereo unspecified)	CHX counter 39.7, Shiga inhibitor 100.2 (no result: NS1 function inh)
